# Measured values: the supplement of paper PMC12636033
# ± gives the standard deviation of the averaged measurements. Over roughly 33,000 sequences, “E-score (rank enrichment, -0.5 to 0.5)” has its median near -0.0075; the highest 2% begin near 0.23. This is one part of a sample in which the highest values are shown more often than they occur.
# Tested on: WT Max(13-93) synthetic (M65Nle)
# Assay: PBM 8-mer E-score (E-score (rank enrichment, -0.5 to 0.5)); higher = stronger preferential binding
# Protocol: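 Protein binding microarray (universal PBM chip covering all 10-mers in fixed probe flanks) with chemically synthesized human Max(13-93) bHLH-LZ analogs (not full-length Max) bearing noncanonical residues (hArg, Tha, Aib, Nle at 65) and aromatic Cys staples. Read-out per 8-mer (and its reverse complement): E-score (rank-based enrichment, -0.5 to 0.5) and Z-score of median probe intensity.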
row,Sequence,PBM 8-mer E-score
1,AACACAGG,-0.0563 ± 0.091
2,AGAGGACA,-0.0937 ± 0.095
3,CCAAAAAA,0.171 ± 0.017
4,CACGAGGG,0.1535 ± 0.0012
5,ATAAATTA,0.324 ± 0.038
6,GCGTGGGA,0.238 ± 0.035
7,CAATGTGA,0.179 ± 0.0028
8,AGTGTTCC,-0.151 ± 0.007
9,ATGTGTGG,0.148 ± 0.055
10,GGTATTTA,0.0645 ± 0.18
11,CATACATG,0.245 ± 0.026
12,ATTGGACC,-0.0681 ± 0.039
13,CTGCTGTA,-0.271 ± 0.066
14,TATTATAA,0.291 ± 0.094
15,TGTGTCAA,0.254 ± 0.011
16,ACGTGACA,0.366 ± 0.014
17,GACATGGC,0.073 ± 0.098
18,ATAACATG,0.231 ± 0.01
19,ATGCAGGG,0.0122 ± 0.03
20,CCAAACAG,-0.0488 ± 0.037
21,ATCATGTG,0.264 ± 0.022
22,ATGTTCAC,-0.109 ± 0.027
23,CCCTGGCG,-0.198 ± 0.061
24,GTTCGGGA,-0.13 ± 0.11
25,ATGTGGAG,0.1647 ± 0.0014

row,Sequence,PBM 8-mer E-score
1,CACATGAG,0.0368 ± 0.07
2,ATATTAGA,0.172 ± 0.004
3,GCGTGCCC,-0.0787 ± 0.13
4,CCCCCATC,0.0485 ± 0.11
5,AATCCTGG,-0.171 ± 0.16
6,ACGTGCCA,0.294 ± 0.025
7,GAAGCCCA,-0.0819 ± 0.0058
8,CGATATAA,0.281 ± 0.046
9,GACATGCA,0.144 ± 0.07
10,ACATGCGT,0.313 ± 0.081
11,AGGGTTCG,0.0226 ± 0.091
12,AATAAATA,0.168 ± 0.017
13,ACCTGTCT,0.0145 ± 0.064
14,ATGTAACG,0.0739 ± 0.012
15,AATGCATG,0.257 ± 0.054
16,CTCCAAAG,-0.102 ± 0.047
17,AGGGTGTG,0.0713 ± 0.066
18,TAATGTGA,0.233 ± 0.075
19,ATCATGTC,0.186 ± 0.057
20,AATTACAA,0.251 ± 0.026
21,CACGCGAC,0.271 ± 0.066
22,AAGTTGGC,-0.119 ± 0.0037
23,CAATATAG,0.117 ± 0.021
24,AGTAGCGC,-0.0656 ± 0.04
25,ACACGCGC,0.259 ± 0.026

row,Sequence,PBM 8-mer E-score
1,GGGATGAA,-0.0123 ± 0.093
2,CCCTATCA,0.0698 ± 0.034
3,AAAGATAC,0.00254 ± 0.17
4,CATGGTTA,0.2411 ± 0.0015
5,CGGGTTGC,-0.0971 ± 0.064
6,AACGTTTA,0.146 ± 0.049
7,CATGCAAG,0.0946 ± 0.011
8,CGTTAACA,-0.00101 ± 0.057
9,ACATACAC,0.139 ± 0.048
10,AAGTTGGG,-0.0303 ± 0.066
11,CGCGTGTC,0.232 ± 0.011
12,TGTGGTAA,0.0282 ± 0.15
13,CGATTTCC,-0.13 ± 0.008
14,CTTACTCA,0.0397 ± 0.06
15,CAGAGGTA,0.0024 ± 0.058
16,GTATATAA,0.102 ± 0.091
17,GACCTTAC,-0.127 ± 0.056
18,GAGATACA,0.0679 ± 0.025
19,AATAACAT,0.181 ± 0.049
20,AACATGTC,0.12 ± 0.037
21,CATGCAGG,0.0755 ± 0.026
22,AGCACAGC,-0.163 ± 0.16
23,GTGAATCA,-0.115 ± 0.022
24,CCATGTTC,-0.00628 ± 0.14
25,CGGCAATC,-0.205 ± 0.029

row,Sequence,PBM 8-mer E-score
1,ACATACAT,0.26 ± 0.042
2,ACGTTATC,0.133 ± 0.013
3,AAATTATC,0.158 ± 0.031
4,ACGCTACT,-0.103 ± 0.057
5,CTTCTCCC,0.0392 ± 0.039
6,ACACATGA,0.186 ± 0.036
7,CACGAGGC,0.252 ± 0.079
8,CGAGGCCG,-0.243 ± 0.075
9,GCGTGTCC,0.127 ± 0.037
10,AAAGATAG,0.0319 ± 0.07
11,GAAAACAC,0.0469 ± 0.11
12,ACCGCGCT,-0.146 ± 0.012
13,AAACATGA,0.187 ± 0.041
14,GCCCGGAC,-0.319 ± 0.01
15,GTATGTCA,0.246 ± 0.028
16,CAGTCTGC,-0.0522 ± 0.01
17,ACACTTAT,0.0681 ± 0.02
18,CCGTTATA,0.132 ± 0.018
19,GTTCTCGA,0.0864 ± 0.12
20,TCCATTAA,0.0431 ± 0.0063
21,CGCGTGTA,0.29 ± 0.052
22,CCATTACA,0.165 ± 0.0069
23,CCGATTAG,0.0704 ± 0.0021
24,AATATGTG,0.273 ± 0.036
25,TGGACGAA,0.138 ± 0.011

row,Sequence,PBM 8-mer E-score
1,AGATAACC,0.0122 ± 0.027
2,CCCGTGTA,0.183 ± 0.1
3,ATCACACG,0.199 ± 0.029
4,ATCACGCG,0.262 ± 0.0089
5,CAGATTGG,-0.114 ± 0.072
6,GCGGTACC,-0.176 ± 0.019
7,ATTGTGCC,0.174 ± 0.071
8,ATGAATGC,0.114 ± 0.14
9,AGCCTGAC,-0.0941 ± 0.14
10,ACAAAAAC,0.215 ± 0.07
11,ATTAATTC,0.159 ± 0.18
12,ATAAAGTC,0.258 ± 0.062
13,AACGCATC,0.0593 ± 0.014
14,CACGTGTA,0.4825 ± 0.0012
15,TGCACACA,0.0593 ± 0.099
16,CTGGATAA,-0.0145 ± 0.043
17,CCGAAAGA,-0.0212 ± 0.033
18,AAGGAGCG,-0.0544 ± 0.078
19,AATATAAT,0.156 ± 0.023
20,CATGCTAC,0.0659 ± 0.14
21,GACAATAC,0.202 ± 0.02
22,AAACAAAT,0.275 ± 0.05
23,ATGTGTTA,0.275 ± 0.015
24,TAAATACA,0.248 ± 0.0097
25,GGCTACCC,-0.19 ± 0.032

row,Sequence,PBM 8-mer E-score
1,GTGTCCGA,-0.00187 ± 0.12
2,ATTAACTC,0.16 ± 0.064
3,ACGCACAG,-0.0926 ± 0.096
4,GGAAGTAA,0.238 ± 0.048
5,AACCACTT,0.109 ± 0.14
6,AACTACAG,-0.0267 ± 0.018
7,ACAACCCC,0.257 ± 0.052
8,GGAAAAGA,0.0579 ± 0.031
9,GTATAAAC,0.097 ± 0.035
10,AGGACGAT,0.0538 ± 0.14
11,CACCTTTC,0.0495 ± 0.029
12,GTTGTAGA,-0.101 ± 0.093
13,GAGTGGTA,-0.108 ± 0.011
14,AACGTGAA,-0.0163 ± 0.062
15,GCATGGTA,0.185 ± 0.032
16,CCACATGG,0.366 ± 0.0054
17,AGCTCTCA,-0.0708 ± 0.13
18,ATAATATA,0.262 ± 0.069
19,CACGTGAG,0.404 ± 0.019
20,TGCCACAA,-0.0153 ± 0.13
21,CATAAAAA,0.213 ± 0.085
22,CAGGATTC,-0.0901 ± 0.04
23,TTAGAGAA,-0.00786 ± 0.18
24,CACACGCC,0.0838 ± 0.085
25,CATGTATA,0.24379 ± 0.00015

row,Sequence,PBM 8-mer E-score
1,AGTCTGGG,-0.106 ± 0.13
2,CCGCATGC,0.2 ± 0.02
3,GAACAAGA,0.137 ± 0.095
4,AGGACAAT,0.183 ± 0.045
5,AATATTAC,0.228 ± 0.029
6,GCATTTTA,0.16 ± 0.072
7,CCGTGGAC,-0.137 ± 0.023
8,ACTGATGC,-0.0431 ± 0.041
9,TCAAATCA,0.0295 ± 0.016
10,ACATGATA,0.269 ± 0.038
11,ACCATGTA,0.162 ± 0.065
12,CTATGTGC,0.0889 ± 0.047
13,ACATATGC,0.0404 ± 0.029
14,CGGAAAGC,-0.0958 ± 0.16
15,ATAGCAGG,-0.0492 ± 0.15
16,AATAAACC,0.197 ± 0.028
17,AACATACT,0.0867 ± 0.12
18,ATACATTC,0.285 ± 0.006
19,CCGTGTAA,-0.00838 ± 0.1
20,CGATTATC,-0.178 ± 0.066
21,CCCCTATC,-0.00604 ± 0.055
22,GTCGTCCA,-0.159 ± 0.064
23,ACATGAAC,0.0506 ± 0.02
24,AACATGCA,0.202 ± 0.039
25,TCAGATCA,-0.0835 ± 0.073

row,Sequence,PBM 8-mer E-score
1,AAATGACC,0.0445 ± 0.18
2,AAAATGTG,0.205 ± 0.015
3,AACGATCC,-0.124 ± 0.023
4,GCCATACA,0.0396 ± 0.039
5,AAGGTTGA,0.14 ± 0.0094
6,CCTTCTCA,0.0588 ± 0.1
7,GTATTGAA,0.119 ± 0.057
8,AGCTGGAT,-0.164 ± 0.054
9,GTGTGCTA,0.0416 ± 0.009
10,GGGTGTTA,-0.0337 ± 0.14
11,AGACACCC,-0.159 ± 0.022
12,ATATTCAC,0.234 ± 0.022
13,GATGGTTA,0.0493 ± 0.12
14,GCACGTCC,-0.0119 ± 0.016
15,ATATGTTA,0.284 ± 0.051
16,ACGTGACT,0.282 ± 0.0038
17,TACATGTA,0.308 ± 0.042
18,CATAACCA,0.165 ± 0.033
19,CACGCGTC,0.266 ± 0.016
20,CCAGGAGC,-0.312 ± 0.0027
21,ACCAGACA,-0.0218 ± 0.036
22,GCGTGTGA,0.201 ± 0.034
23,AGGTGATG,-0.035 ± 0.048
24,GCAAGCAA,-0.0138 ± 0.026
25,ACACATGG,0.357 ± 0.034

row,Sequence,PBM 8-mer E-score
1,ACATGCTA,0.174 ± 0.035
2,CTGTGGAC,0.0601 ± 0.14
3,GACGTGGC,-0.0348 ± 0.019
4,TATTAGAA,0.235 ± 0.07
5,GCACGTAC,0.0338 ± 0.094
6,AGGGCCGA,0.0332 ± 0.068
7,ATCTCAAA,-0.0195 ± 0.13
8,ATAACGTC,0.136 ± 0.042
9,ATTAATAA,0.195 ± 0.023
10,AGTAACAT,0.165 ± 0.019
11,GTAGAGAC,-0.0752 ± 0.086
12,TCATGCAA,0.174 ± 0.02
13,ACTGCAGT,-0.0688 ± 0.15
14,AGGTGACT,-0.0287 ± 0.06
15,CAAAACAA,0.129 ± 0.06
16,ATGGTTTA,0.161 ± 0.047
17,GGACCGAC,-0.168 ± 0.097
18,TCACGTCA,-0.00158 ± 0.0094
19,GCGTGTAA,0.18 ± 0.091
20,CAATAATA,0.275 ± 0.019
